Compounds with a hit are over-represented: about 8% of the library has one in this group of screens.
KB-V1 MDR tox: kills drug-selected multidrug resistant KB-V1 cells | actives 3.4% (n = 400,000) | AID 1347076 | Potency, µM (doses to about 46.1 µM), actives largely listed as cytotoxic | KB-V1 MDR cells viability, CellTiter-Glo, 72 h; note: nearly all actives have a fitted effect of over 60% in size
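Readout: CellTiter-Glo luminescence, 10 min after addition. Cells: KB-V1 MDR subline, 72 h at 37 degrees C with compound. Analysis: corrected, normalized data fitted to concentration-effect curves.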
KB-3-1 tox: KB-3-1 parental cell cytotoxicity. KB-3-1 viability, CellTiter-Glo ATP luminescence, 72 h. Potency, µM (series often up to 46.1 µM), usual class: cytotoxic. actives 1.4% (n = 400,000). AID 1347075; note: nearly all actives have a fitted effect of over 60% in size
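Here the drug-naive KB-3-1 line serves as comparator for MDR sub-line selectivity; cells received compound titrations, 72 h at 37 °C, then CellTiter-Glo readout.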
HT1080-NT tox: kills 2HG-producing HT-1080-NT fibrosarcoma cells | AID 686970 | actives 1.6% (n = 360,000) | Potency, µM (highest dose often 46.1 µM), hits mostly cytotoxic | HT-1080-NT fibrosarcoma viability, CellTiter-Glo ATP luminescence, 48 h;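 note: NT is the 2HG producing partner of a matched IDH1 knockdown line; nearly all actives have a fitted effect of over 55% in size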
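HT-1080-NT fibrosarcoma cells (2HG-overproducing), 750 cells/well in RPMI with 5% FBS, dosed after 2 h and incubated 48 h at 37C. CellTiter-Glo luminescence normalized to DMSO and no-cell wells; concentration-response curves fitted and classed.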
HT1080 IDH1KD tx: HT-1080 IDH1 knockdown cell toxicity (counter line); HT-1080 IDH1 knockdown viability, ATP luminescence, 48 h; Potency, µM (series often up to 46.1 µM), hits mostly cytotoxic; actives 2% (n = 360,000)
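Luminescent ATP read-out (CellTiter-Glo, 10 min at room temperature) after 48 h compound exposure at 37 °C gave viability of IDH1-knockdown HT-1080 cells. Activity was normalised to DMSO and cell-free wells, then fitted as concentration-response curves.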
SW480 rerep: inducers of DNA re-replication in SW480 colon cancer cells | SW480 DNA re-replication, Hoechst DNA content imaging, 48 h | Potency, µM (series often up to 46.1 µM), usual class: activators | actives 1.8% (n = 340,000) | AID 624297; note: nearly all actives have a fitted effect of over 55% in size
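SW480 cells exposed to compounds for 48 hr at 37 C, 5% CO2, then Hoechst-stained 40 min. Nuclear DNA content imaged by fluorescence scanning (405 nm excitation, 500-530 nm emission); re-replication scored as increased high-intensity nuclei.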
MCF10A rerep: induces DNA re-replication in MCF 10a normal breast cells; MCF 10A DNA re-replication, Hoechst nuclear intensity, 48 h; Potency, µM (series often up to 46.1 µM), hits mostly activators; actives 2.9% (n = 350,000); note: nearly all actives have a fitted effect of over 50% in size
Hits are given with their value; – = inactive; ? = inconclusive; · = no result shown; [ ] = dose if it differs, or a comment. Calls come from the whole dose curve; as a rule, active = well fitted curve in the direction sought with a large enough effect; inconclusive = small, poorly fitted or top-dose-only effect, or another doubt; inactive = no such curve, though single readings can be large; an effect the other way counts as inactive or inconclusive.

SMILES	KB-V1 MDR tox	KB-3-1 tox	HT1080-NT tox	HT1080 IDH1KD tx	SW480 rerep	MCF10A rerep
c1ccc2[nH]ccc2c1	·	·	·	·	–	–
CCOC(=O)[C@]12CCCC=C1N(CCc1ccc(OC)c(OC)c1)C(=O)[C@H](CC(=O)NCCCCc1ccccc1)C2	21µM	?	?	?	·	·
Cc1ccc(S(=O)(=O)Nc2ccc(O)c3cccnc23)cc1	–	–	–	?	23.1µM	?
Cc1nn(-c2ccccc2)nc1C(=O)c1c(C)[nH]n(-c2ccccc2)c1=O	20.6µM	16.4µM	–	–	–	?
CCC1C(=O)N(c2nc(C)cc(C)n2)N=C1C (centres undefined)	?	–	–	–	–	?
Cc1nnc2sc(-c3ccc(-c4ccc(Cl)c(C(F)(F)F)c4)o3)nn12	14.6µM	–	–	–	–	–
COc1ccc(C(=O)NC(=S)Nc2cccc(Cl)c2N2CCOCC2)cc1[N+](=O)[O-]	–	–	–	–	7.3µM	–
O=C(CSc1nc2ccccc2c(=O)n1-c1ccccc1)N/N=C/C=C/c1ccccc1[N+](=O)[O-]	–	–	–	–	–	4.6µM
CN(Cc1ccccc1)Cc1c(O)ccc2ccccc12	–	–	–	–	–	–
Cc1ccc(C(=O)N/N=C/c2ccc([N+](=O)[O-])s2)cc1	?	–	?	?	?	–
O=S(=O)(c1ccc(N2CCN(S(=O)(=O)c3ccc4c(c3)OCCO4)CC2)nc1)N1CCCC1	8.2µM	?	–	–	–	–
CCCCCOc1ccc(NC(=O)C(=O)NCC2CCCN2CC)cc1 (centres undefined)	–	–	–	–	–	15µM
Cc1nnsc1C(=O)NC1CCCc2c1cnn2-c1ccc(F)cc1F (centres undefined)	?	–	7.3µM	–	–	–
Cc1cc(C)n(-c2nc(NCCN(C)C)c3c4c(sc3n2)COC(C)(C)C4)n1	–	–	18µM	?	?	?
Cc1ccc(C2CC(=O)Nc3c2c(C)nn3-c2nc(C)cc(C)n2)c(C)c1 (centres undefined)	–	–	·	·	·	·
Cc1nc(-c2ccc(F)cc2)sc1CCNC(=O)c1ccco1	–	–	·	·	·	·
Cc1ccc(Cn2c(-n3nc(C)cc3C)nc3c2c(=O)[nH]c(=O)n3C)cc1	–	–	–	–	–	–
COCCCNC(=O)CSc1nc(-c2ccc(OC)cc2)[nH]c1-c1ccc(OC)cc1	–	–	·	·	·	·
FC(F)(F)c1ccc(CN2C[C@@H]3C(c4ccc(Cl)nc4)C4(c5cccnc5)CC3(C4)[C@H]2c2ccccc2)cc1 (some centres undefined)	?	15µM	?	?	–	–
COC(=O)C1C(c2ccccc2)C(C(=O)OCc2ccco2)C1c1ccccc1 (centres undefined)	13µM	?	–	–	–	?
CCOc1ccc(-c2ccc(SCC(=O)Nc3nnc(CC)s3)nn2)cc1	–	–	–	–	–	–
CCOc1ccccc1NC(=O)Nc1ccc2nc(N3CCN(C)CC3)cc(C)c2c1	?	–	·	·	·	·
NC(=S)Nc1cc2ccccc2c2ccccc12	–	–	–	–	–	–
O=C1C2C3C=CC(C3)C2C(=O)N1c1ccc2c(c1)CCC2 (centres undefined)	18µM	–	–	–	–	–
CCCCCCOc1ccc(C(=O)O)cc1C#N	–	–	–	–	–	18µM
SMILES	KB-V1 MDR tox	KB-3-1 tox	HT1080-NT tox	HT1080 IDH1KD tx	SW480 rerep	MCF10A rerep
COc1ccc(C(N)c2csc(Nc3ccc(C(F)(F)F)cn3)n2)cc1 (centres undefined)	–	–	?	?	·	·
Cc1cccc(NC(=O)c2ccc(-n3c(C)nnc3C)cc2)c1	–	–	·	·	·	·
O=C(CSCc1nc2ccccc2[nH]1)N1CCN(c2cccc(Cl)c2)CC1	21µM	?	–	–	?	–
COc1ccc(C(=O)N(Cc2ccco2)Cc2cccs2)c(OC)c1	–	–	·	·	·	·
O=C(CCN1C(=O)/C(=C/c2ccccc2F)SC1=S)N[C@@H](CO)Cc1ccccc1	–	?	–	?	22µM	?
Cc1ccc2[nH]c3c(=O)n(CC(=O)N4CCCC(C)C4)ncc3c2c1 (centres undefined)	–	–	·	·	·	·
CCCCCn1c(SCC(=O)OCC)nc2cc(C(=O)N3CCC(C(N)=O)CC3)ccc2c1=O	–	–	–	–	–	–
N#CC(C#N)=C1C=CC=CN1/C(=C\c1ccccc1Cl)C(=O)c1ccccc1	?	?	?	2.6µM	9.2µM	6.5µM
COc1ccc(-c2cc3c(=O)n(CC(=O)Nc4cc(F)ccc4F)ccn3n2)cc1OC	–	?	·	·	·	·
Cc1cc(CC(C)CC(C)(C)C)n(O)c(=O)c1 (centres undefined)	–	–	·	·	?	10.6µM
Cc1ccccc1-n1c(SCC(=O)c2c(N)n(C)c(=O)n(C)c2=O)nc2sc3c(c2c1=O)CCCC3	23.1µM	?	–	–	–	?
COc1ccc(CN2CCN(c3ccccn3)CC2)cc1OCc1ccccc1	9.2µM	–	–	?	–	?
O=S(=O)(c1ccccc1)N1CCC(O)(CSc2ccc(F)cc2)CC1	?	?	–	18µM	–	?
Cc1cc(C)n(-c2nc(NCCC(C)C)c3c4c(sc3n2)COC(C)(C)C4)n1	2.3µM	–	–	–	–	–
Cc1cccc(N2CCN(C(=O)NCc3ccc(Cl)cc3)CC2)c1	8.2µM	23µM	?	?	?	?
Cc1cc(=O)oc2cc(OCC3CC(c4ccc(Br)cc4)=NO3)ccc12 (centres undefined)	21µM	?	–	–	?	9.2µM
COc1cccc(CNC(=O)c2cc3oc4ccccc4c3n2C)c1OC	6.5µM	?	?	?	–[9.22 µM]	?
O=C(Nc1cc(C(F)(F)F)ccc1Cl)c1ccncc1	–	–	?	–	–	–
CCOc1cc(C)c(-c2onc(C(F)(F)F)c2-c2csc(C)n2)c(O)c1	13µM	?	?	?	–	?
Cc1nc([N+](=O)[O-])c(C(=O)OCc2ccccc2Br)n1C	21µM	?	–	–	–	–
Cc1ccc(S(=O)(=O)n2cc(C=O)c3ccccc32)cc1	–	–	16.4µM	23.1µM	?	–
NC[C@H](Cc1ccccc1)NCCCCC1CCCCC1	–	–	–	–	–	–
